Screening results as filed in PubChem.
Rango release inh: inhibition of RanGTP-driven Rango-importin beta dissociation | Potency, µM (series often up to 46.1 µM) | Biochemical FRET Rango-importin beta, RanGTP-induced dissociation | 340,000 compounds, 0.071% hits; calls by dose curve; also: nearly all actives have a fitted effect of over 45% in size
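Rango FRET biosensor (snurportin-1 IBB flanked by N-terminal EYFP and C-terminal CFP10) at 0.1 uM, with 0.25 uM importin beta in PBS, 1mM DTT, 0.02% Tween-20, 0.1% BSA. 0.6 uM Ran, 2mM GTP and 0.2 uM RCC1 were then added for 45 min at room temperature. Inhibition read as loss of FRET rise.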
A549 tox: A549 cytotoxicity, counter-screen for Nrf2 inhibitors. A549 ARE-Fluc cells, CellTiter-Fluor viability, 18-24 h. Potency, µM (series often up to 46 µM), actives largely listed as inhibitors. 390,000 compounds, 0.16% hits. AID 504648
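A549 ARE-Fluc cells in 5% FBS OPTI-MEM, 5000 cells/well, rested 2 h then exposed to compounds in concentration-response for 18-24 h at 37 °C. Viability by CellTiter-Fluor fluorescence (Ex 405/Em 525) after 30 min; luciferase luminescence (BugLite, 15 min, RT) read afterwards.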
Nrf2 block: inhibitors of Nrf2 signaling. 360,000 compounds, 2.1% hits. A549 ARE-Fluc reporter, luciferase luminescence, 18-24 h. AID 504444. Potency, µM (titrated, usually from 46 µM), most hits filed as inhibitors; also: nearly all actives have a fitted effect of over 60% in size
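Nrf2 activity is the BugLite luminescence, read 15 min after reagent at room temperature, following CellTiter-Fluor cytotoxicity readout (30 min, 37C). Compound titrations were applied for 18-24 h to 5000 A549 ARE_Fluc cells/well in 5% FBS OPTI-MEM.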
Nrf2 activator: activators of Nrf2 (ARE) signaling | AREc32 ARE-luciferase reporter (MCF7-derived line), luminescence, 24 h | Potency, µM (series often up to 46.1 µM), hits mostly activators | AID 624171 | 410,000 compounds, 0.31% hits; also: nearly all actives have a fitted effect of over 65% in size
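For detection, Steady-Glo was added and plates sat 30 min at RT; before that, AREc32_Fluc cells grown overnight in OPTI-MEM/5% FBS had been treated with 23 nL compound for 24 hr at 37 deg C.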
Rango complex inh: inhibitors of Rango-importin beta complex formation. Q14974. Rango CFP/YFP FRET sensor + importin beta, 45 min. Potency, µM (highest dose often 92.2 µM). 340,000 compounds, 0.031% hits. AID 540263; calls by dose curve; also: nearly all actives have a fitted effect of over 15% in size
Target sequence (Q14974 whole entry, looked up): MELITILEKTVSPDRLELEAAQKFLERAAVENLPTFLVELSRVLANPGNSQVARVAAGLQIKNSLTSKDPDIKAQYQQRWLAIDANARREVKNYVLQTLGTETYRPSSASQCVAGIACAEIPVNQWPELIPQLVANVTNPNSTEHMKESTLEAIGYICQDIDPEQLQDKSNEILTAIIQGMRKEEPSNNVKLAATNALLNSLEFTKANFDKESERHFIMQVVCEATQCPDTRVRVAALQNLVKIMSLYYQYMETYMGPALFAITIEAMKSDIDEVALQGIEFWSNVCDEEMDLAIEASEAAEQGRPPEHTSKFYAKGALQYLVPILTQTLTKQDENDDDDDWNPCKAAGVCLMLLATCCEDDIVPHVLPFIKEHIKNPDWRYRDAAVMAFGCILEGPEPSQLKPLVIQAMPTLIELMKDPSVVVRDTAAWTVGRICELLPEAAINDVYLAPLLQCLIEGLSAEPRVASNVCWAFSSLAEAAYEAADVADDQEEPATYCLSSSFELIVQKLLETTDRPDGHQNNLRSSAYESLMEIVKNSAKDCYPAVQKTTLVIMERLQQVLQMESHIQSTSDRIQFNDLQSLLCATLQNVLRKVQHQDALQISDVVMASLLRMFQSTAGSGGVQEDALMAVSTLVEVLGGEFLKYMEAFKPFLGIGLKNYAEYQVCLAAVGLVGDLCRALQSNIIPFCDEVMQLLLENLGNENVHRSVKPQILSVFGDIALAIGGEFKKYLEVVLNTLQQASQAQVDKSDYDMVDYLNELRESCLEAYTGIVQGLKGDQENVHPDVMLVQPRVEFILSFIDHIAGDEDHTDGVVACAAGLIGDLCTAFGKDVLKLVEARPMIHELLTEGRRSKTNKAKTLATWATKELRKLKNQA
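Inhibition scored from the CFP 486 nm/YFP 530 nm FRET ratio 45 min after adding 0.125 microM importin beta to 50 nM Rango biosensor preincubated 5 min with compound (room temperature, PBS with DTT, Tween-20, BSA). No-importin wells as positive control.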
Hits are given with their value; i = inactive; ? = inconclusive; nt = not tested or not shown. Sampled rows, rich in hits. Any-hit rate of the full collection: about 2.3%. Unless noted, calls follow the shape of the dose curve; as a rule, active = well fitted curve in the direction sought with a large enough effect; inconclusive = small, poorly fitted or top-dose-only effect, or another doubt; inactive = no such curve, though single readings can be large; an effect the other way counts as inactive or inconclusive.

SMILES | Rango release inh | A549 tox | Nrf2 block | Nrf2 activator | Rango complex inh
COc1ccc(NC(=O)C#Cc2ccccc2)cc1 | i | i | i | 14µM | i
CCc1ccc(NS(=O)(=O)c2ccc(OC)c3ncccc23)cc1 | i | i | i | i | i
Cc1ccc(S(=O)(=O)Nc2ccccc2C(=O)N2CCCCCC2)cc1 | i | i | i | i | i
CN(c1ccc(OCC(=O)NCCc2ccccc2)cc1)S(=O)(=O)c1ccc(Cl)cc1 | i | i | i | i | i
COc1ccc(S(=O)(=O)N2CCOC2CNC(=O)C(=O)NCCc2c[nH]c3ccccc23)cc1C (centres undefined) | i | i | ? | i | i
COC(=O)CSC1=C(C#N)C(c2ccc3c(c2)OCO3)C2=C(CCCC2=O)N1 (centres undefined) | i | i | i | i | i
Cc1ccccc1Cn1nc(C)c(NC(=O)c2cc3nc(-c4ccco4)cc(C(F)(F)F)n3n2)c1C | ? | i | 21µM | i | ?
COc1cccc(CN2C(=O)c3ccccc3Sc3ccc(C(=O)NCCc4ccc(Cl)cc4)cc32)c1 | nt | i | ? | i | nt
COc1ccc(CCNC(=O)c2ccc3c(c2)CCN3S(C)(=O)=O)cc1 | nt | i | i | i | nt
Cc1cccc(C)c1NC(=O)CNC(=O)CCC(=O)c1cccs1 | i | i | i | i | ?
Cn1nccc1NC(=O)Nc1cccc(Cl)c1Cl | i | i | 16µM | i | i
COc1ccc(CCNC(=O)COc2ccc(S(=O)(=O)NCC(C)C)cc2Cl)cc1OC | i | i | 21µM | i | i
COc1ccc(S(=O)(=O)N/N=C\c2ccc3c(c2)OCO3)c(OC)c1 | i | i | 10µM | i | i
COc1ccc(-n2c(SCC#N)nnc2-c2ccc(NS(=O)(=O)c3ccc(C)cc3)cc2)cc1 | i | i | 10µM | i | i
CC(C)(C)c1nnc(NC(=O)C2CCN(C(=O)c3ccco3)CC2)s1 | i | i | ? | i | i
COc1ccc(N=C2NN=C(c3ccc4c(c3)OCCO4)CS2)cc1 | i | i | i | i | i
CCS(=O)(=O)N1CCc2cc(C(=O)NCCc3ccc(OC)c(OC)c3)ccc21 | nt | ? | 18.4µM | i | nt
Cc1ccc(C(=O)C(C(=O)/C=C/c2ccccc2)=C2SCCCS2)cc1 | i | ? | 26µM | i | i
CCN(CC)CCNC(=O)c1ccc2c(=O)n3nc(Nc4ccccc4OC)sc3nc2c1 | nt | 15µM | ? | i | nt
Cc1ccc(NC(=O)c2nc[nH]c2C(=O)N[C@@H](C)c2ccccc2)cc1 | i | i | ? | i | i
Cc1cc(NC(=O)CN(C)S(=O)(=O)c2ccc3c(c2)CCCC(=O)N3)ccc1Br | nt | i | 20.6µM | i | nt
COc1ccc(C(=O)NCc2nnnn2-c2ccc(C)c(C)c2)cc1 | nt | i | nt | i | nt
CCN(CC)S(=O)(=O)c1ccc(NC(=O)[C@H](CCSC)N2Cc3ccccc3C2=O)cc1 | nt | i | i | i | nt
CCc1ccc(C2C(C#N)=C(N)SC(N)=C2C#N)s1 | 10.3µM | i | i | i | ?
Cc1ccc(SCc2ccc(C(=O)Nc3cccc([N+](=O)[O-])c3)cc2)cc1 | i | i | ? | i | i
SMILES | Rango release inh | A549 tox | Nrf2 block | Nrf2 activator | Rango complex inh
O=C(Nc1ccccc1F)c1ccc(-c2cccc([N+](=O)[O-])c2)o1 | i | i | ? | 1.4µM | i
O=C(NC1CCCN(Cc2ccccc2F)C1)c1cccs1 (centres undefined) | i | i | i | i | i
CCC(=O)NC(c1cccc(C)c1)c1cc(Cl)c2cccnc2c1O (centres undefined) | nt | i | i | nt | nt
O=C(N/N=C/c1ccc(OCc2ccccc2)cc1)c1ccncc1 | i | i | i | i | i
COC(=O)c1cccc(NC(=O)NC(=O)c2ccc(Cl)cc2)c1 | i | i | 10µM | i | i
CC(C)S(=O)(=O)c1oc(-c2cccs2)nc1S(=O)(=O)c1ccc(F)cc1 | nt | ? | 18µM | i | nt
Cc1ccc(CCCNC(=O)C2CCC(=O)N(Cc3cccc(F)c3)C2)cc1 (centres undefined) | i | i | i | i | i
CC[n+]1c(C=C2C=C(C)OC(C)=C2)sc2ccccc21 | ? | 2.91µM | 0.731µM | i | ?
COCCNC(=O)C1(C)CCCN(Cc2ccc(-n3ccnc3)cc2)C1 (centres undefined) | nt | nt | nt | i | nt
COc1cc2c(cc1OC)C(COc1ccccc1OC)N(C(=O)c1ccc(S(=O)(=O)N3CCCC3)cc1)CC2 (centres undefined) | nt | i | nt | i | nt
C[C@@H](NC(=O)c1[nH]cnc1C(=O)Nc1ccc(Cl)cc1)c1ccccc1 | i | 18µM | 5.8µM | i | i
COc1ccccc1C(=O)NC(=O)COC(=O)Cn1cnc2c1c(=O)n(C)c(=O)n2C | i | i | i | i | i
COc1ccccc1NC(=O)c1ccc2ccccc2c1 | nt | i | ? | nt | nt
COc1ccc(-c2nn3c(-c4cc(-c5ccccc5)n[nH]4)nnc3s2)cc1 | nt | i | 23µM | nt | nt
Cc1ccc(NC(=O)Cn2c(=O)n(CCC(=O)NCc3ccccc3Cl)c(=O)c3ccccc32)c(C)c1 | nt | i | i | i | nt
NC(=O)/C=C\C(=O)Nc1cccc(C(F)(F)F)c1 | i | i | 1.8µM | ? | i
O=C(Nc1ccc2oc(-c3cccnc3)nc2c1)c1ccc(-c2ccccc2OC(F)(F)F)o1 | nt | i | 0.651µM | i | nt
COc1ccc(-c2nn(C)c3sc(C(=O)NCc4ccco4)cc23)cc1OC | i | i | i | i | i
Nc1c(Cl)cc(N=Nc2ccccc2)cc1Cl | i | i | ? | 6.31µM | i
CN1c2ccccc2C(C)(C)C12C=Cc1cc(O)ccc1O2 (centres undefined) | i | ? | 20.6µM | i | ?
CCCCC1C(=O)N(c2ccccc2)N(c2ccc(O)cc2)C1=O (centres undefined) | i | ? | 26µM | ? | i
CC(C(=O)NCCS(=O)(=O)c1ccc(Cl)cc1)S(=O)(=O)c1ccc(Cl)cc1 (centres undefined) | i | i | 9.2µM | i | i
COc1ccc(N2CCN(c3nc4c(c(=O)n(C)c(=O)n4C)n3Cc3ccccc3)CC2)cc1 | i | i | ? | i | i
Cc1cccnc1NC(=S)NC(=O)c1cccs1 | i | i | ? | 10µM | i
Cc1csc(NC(=O)/C=C/c2ccco2)n1 | i | i | ? | 1.8µM | i
Cc1ccc(C(C)C)cc1NC(=O)Nc1ccc([N+](=O)[O-])cc1 | i | ? | 21µM | i | i
CCC(C)n1nccc1NC(=O)C(C)OC(=O)c1cc2ccccc2[nH]1 (centres undefined) | i | i | ? | i | i
CCc1ccc(S(=O)(=O)c2nnn3c2nc(Nc2ccc(F)cc2)c2cc(Cl)ccc23)cc1 | nt | i | 9.2µM | i | nt
Cc1ccc(S(=O)(=O)N2CCOC2CNC(=O)C(=O)NCCCc2ccccc2)cc1 (centres undefined) | i | i | 21µM | i | i
